# This is a sample that favours compounds with a hit; in the whole collection about 2% have one here.
# MsrA inhibitor: bovine MsrA enzyme inhibitors, primary screen, biochemical, absorbance, HTS; Methionine sulfoxide reductase A (Bos taurus); purified bovine MsrA, absorbance read-out; inhibition, % at 15.5 µM; 0.75% of 360,000 active; AID 651718, 2012; in the data active means inhibition above about 4.5%;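 further: 0% = vehicle wells with enzyme and 100% = reference inhibitor wells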
# PKA-R2B act: activators of PKA-R2B holoenzyme, primary screen, biochemical, fluorescence polarization, Cy5-IP20, human; cAMP-dependent protein kinase catalytic subunit beta (Homo sapiens) + cAMP-dependent …; PKA-R2B holoenzyme dissociation; R2B truncated from residue 108, S112A mutant; 0% DMSO only, 100% 113 µM cGMP; activation, % at 11.4 µM; 0.079% of 340,000 active; AID 504700, 2011;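 active means activation above a cutoff set at the mean over all compounds plus 3 SD, cut at about 18% in these data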;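 further: higher means more holoenzyme dissociation and a rise in polarization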
# Target sequence (P31323 whole entry, looked up, other chains not shown, the tested form may be a part): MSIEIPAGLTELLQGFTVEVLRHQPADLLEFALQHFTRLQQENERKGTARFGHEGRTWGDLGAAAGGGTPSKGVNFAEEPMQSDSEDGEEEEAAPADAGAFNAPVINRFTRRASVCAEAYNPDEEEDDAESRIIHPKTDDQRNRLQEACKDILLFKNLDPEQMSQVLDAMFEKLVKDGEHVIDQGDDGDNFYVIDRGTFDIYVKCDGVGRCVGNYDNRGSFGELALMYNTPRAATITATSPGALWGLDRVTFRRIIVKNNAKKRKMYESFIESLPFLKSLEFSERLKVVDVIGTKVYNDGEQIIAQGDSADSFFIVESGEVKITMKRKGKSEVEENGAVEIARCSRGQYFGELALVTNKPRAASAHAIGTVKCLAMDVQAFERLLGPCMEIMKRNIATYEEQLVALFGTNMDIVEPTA
# MsrA act: bovine MsrA enzyme activators, primary screen, biochemical, absorbance, HTS; Methionine sulfoxide reductase A (Bos taurus); purified bovine MsrA, absorbance read-out; activation, % at 10.6 µM; 0.3% of 360,000 active; AID 602163, 2012; in the data active means activation above about 7.5%;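 further: 0% = vehicle and 100% = reference activator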
# Mot1-301 SUMO: yeast Mot1-301 growth rescue at high temperature, primary screen, SUMOylation pathway inhibitor project, S. cerevisiae, ATP luminescence, 38.5C. S. cerevisiae Mot1-301 growth rescue; percent above DMSO median, 100 means doubled. growth rescue, % at 18.8 µM. 1% of 320,000 active;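 active means every valid replicate shows activation above 250% relative to neutral control wells; inactive means the rest, any valid replicate at or below 250%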;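 further: OY570 slx delta 5 strain wells were the positive control but not used for scaling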
# PKA-R1A act: activators of PKA-R1A holoenzyme, primary screen, biochemical, fluorescence polarization, Cy5-IP20, bovine R1A, mouse PKAc | cAMP-dependent protein kinase type I-alpha regulatory subunit (Bos taurus) + … | PKA-R1A dissociation; scaled: DMSO 0%, 113 µM cGMP 100% | activation, % at 11.4 µM | 0.083% of 340,000 active | AID 504707, 2011;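 active means percent activation above the mean of all tested compounds plus 3 SD, cut at about 19% in these data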;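 further: higher means more PKAc released from R1A so a rise in polarization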
# The depositor's hits bear a star; x = no result shown; + = active, no number; ! = a repeat was not active.
SMILES,MsrA inhibitor,PKA-R2B act,MsrA act,Mot1-301 SUMO,PKA-R1A act
COC(=O)c1cc(NS(=O)(=O)c2ccc(C(C)C)cc2)ccc1N1CCOCC1,2.0,-10.5,-2.6,313.9*,6.6
Cc1nccn1S(=O)(=O)c1ccc(Br)cc1Br,5.5*,-2.0,-0.3,9.8,-7.4
CCCCCN(C(=O)CCC(=O)OC(C)C(=O)Nc1cccc(C#N)c1)c1c(N)n(CCCC)c(=O)[nH]c1=O (stereo unspecified),-0.3,3.5,-0.8,303.2*,-4.8
CCOC(=O)/C(=N\Nc1ccc(Br)cc1)N1CC(C)OC(C)C1 (stereo unspecified),x,-5.1,-2.6,428.1*,-14.0
CCOC(=O)C1CCN(C(=O)c2c(-c3ccccc3)noc2C)CC1,-1.0,-3.2,-12.7,765.3*,0.5
C=CCn1c(=NC(=O)c2ccc(S(=O)(=O)N3CCc4ccccc4C3)cc2)sc2cc(S(N)(=O)=O)ccc21,2.9,3.3,-6.8,2.9,-8.1
OC[C@@H]1CN(Cc2ccncc2)C[C@H](n2cnc3c(NCc4ccncc4)ncnc32)O1,0.3,x,-2.8,x,x
Clc1cccc(-c2ccc(/C=N/n3cnnc3)o2)c1Cl,3.1,-9.8,-0.7,5.1,-3.4
CCCCc1ccc(NC(=S)NCCN2CCOCC2)cc1,0.2,5.1,-2.1,731.4*,7.2
COc1ccc(CNC(=O)COc2cc3c(c4oc(=O)cc(C)c24)CCC(C)(C)O3)cc1OC,1.7,1.9,-3.1,334.3*,0.3
Cc1ccc(S(=O)Cc2ccc(C(=O)N3CCN(C(=O)c4ccco4)CC3)o2)cc1 (stereo unspecified),0.3,-1.4,-0.2,9.0,-5.1
CCCN1CCCCC(NC(=O)c2c(F)cccc2F)C1=O (stereo unspecified),-0.5,x,x,x,x
O=[N+]([O-])c1ccc(C=Nc2ccc(Cl)c([N+](=O)[O-])c2)s1,5.1*,5.7,2.5,x,0.8
COc1ccc(CNC(=O)[C@@H](C)NC(=O)C2CCN(C(=O)[C@@H](N)CCSC)CC2)cc1,0.4,0.1,-1.2,612.2*,-11.7
CCOCCCNC(=O)c1c(-c2ccccc2)noc1C,0.0,-5.1,-12.9,338.0*,-5.2
O=C(NC1=C(Nc2ccc(Cl)cc2)C(=O)c2ccccc2C1=O)c1ccccc1,0.8,2.9,-2.1,17.7,3.3
CCc1nc2c(OCC(=O)c3ccc(Cl)cc3Cl)cccn2c1N(C)C(=O)c1cccs1,-0.7,x,-5.1,x,x
CCN(CC)CCCN1C(=O)C(O)=C(C(=O)c2cc3cccc(OC)c3o2)C1c1ccncc1 (stereo unspecified),4.8*,2.7,-3.8,339.0,-0.8
CN1C=C/C(=C\c2cc[n+](C)c3ccccc23)c2ccccc21,48.2*,-5.4,5.0,x,4.8
COC(=O)c1cc(NS(=O)(=O)c2ccc(F)cc2)ccc1N1CCOCC1,2.7,1.7,-7.7,9.7,0.9
COc1ccc(NC(=O)Nc2ccc3c(c2)C(=O)N([C@H](C)CO)C[C@H](C)[C@H](CN(C)C)OCCCC[C@@H](C)O3)cc1,-0.3,x,x,x,x
CCCc1cc(=O)oc2c3c(cc(OCC(=O)NCCCn4ccnc4)c12)OC(C)(C)CC3,1.7,-4.2,-1.9,411.6*,-1.8
O=C(O)CCc1ccc(-c2cccs2)n1NC(=O)c1ccc(O)cc1,2.2,-3.3,1.7,-30.7,15.4
Cc1cc2c(cc1C)CSC(c1ccccc1O)SC2,0.6,-12.3,2.6,272.6*,0.5
Cc1c(C(=O)O)cccc1-n1c(C)cc(/C=N/NC(=O)c2cc3ccccc3o2)c1C,4.6*,1.0,-6.4,29.7,9.4
SMILES,MsrA inhibitor,PKA-R2B act,MsrA act,Mot1-301 SUMO,PKA-R1A act
CC1(C)OC(=O)C2=C(CC(CCc3ccccc3)OC2CCc2ccccc2)O1 (stereo unspecified),-0.6,x,x,x,x
CC(CN1CCN(C)CC1)OC(=O)c1ccccc1Cl (stereo unspecified),-0.6,2.1,-4.9,345.7*,-6.1
C[C@H](CO)N1C[C@H](C)[C@@H](CN(C)S(=O)(=O)c2ccc(-n3cccn3)cc2)OCc2cnnn2CCCC1=O,0.5,0.5,-5.0,x,4.0
O=C(Cc1ccccc1F)Nc1cccc(S(=O)(=O)N2CCCCC2)c1,-0.6,-3.1,-0.6,x,-2.5
CO/C([O-])=N/c1c[n+](-c2ccc(Cl)cc2)no1,-0.9,-5.0,-2.3,290.0*,-8.7
CCCCNc1cccc2c1S(=O)(=O)N[C@H](Cc1ccccc1)CO2,1.1,x,x,x,x
Cc1nc2oc3c(=O)[nH]cnc3c2c2c1COC(C)(C)C2,-2.1,-4.5,-3.2,1.5,6.9
CC(C)CNC(=O)COC(=O)c1cc(S(=O)(=O)N2CCCCC2)ccc1N1CCOCC1,0.4,9.6,-3.3,277.1*,-3.1
COCCNC(=O)c1csc2c1CCCC2,-0.6,5.6,12.3*,-14.4,-3.9
COc1ccc(/C=N/NC(=O)c2ccc(COc3cccc4cccnc34)cc2)cc1O,1.4,9.2,-6.8,-5.0,3.4
COc1ccc(Nc2nc(N)nc(CSc3nncn3C)n2)cc1,-0.5,-7.4,-10.8,4.5,-8.7
O=Cc1coc2c(ccc3ccccc32)c1=O,x,x,x,321.8*,x
COC(=O)c1cc2c(c3c4ccccc4n(S(=O)(=O)c4ccccc4)c13)C(=O)N(Cc1ccc(C(F)(F)F)cc1)C2,1.3,x,x,x,x
COC(=O)CCC(=O)Nc1cccc2ccccc12,-0.7,-8.5,-1.8,7.5,-7.2
Cc1cc(Cl)c2oc(C(=O)N3CCN(c4ccncc4)CC3)c(C)c2c1,-2.4,-7.2,-5.5,450.2*,-0.7
O=C(CN1C(=O)C2CC=CCC2C1=O)Nc1ccc(S(=O)(=O)N2CCOCC2)cc1 (stereo unspecified),1.0,6.1,-1.8,296.7*,-0.7
O=[N+]([O-])c1ccc2[nH]c(=S)sc2c1,1.4,-0.1,9.6*,x,-7.1
O=C(O)c1ccc(N=NN2CCCCC2)cc1,2.9,x,-10.4,5.4,x
Cc1cc(N2CCN(C(=O)OC(C)(C)C)C[C@@H]2C)ccc1Br,-1.5,x,x,x,x
CC(C)CC1O[C@@H](C)[C@@H]2CN3CCc4c([nH]c5ccccc45)[C@@H]3C[C@@H]2N1C (stereo partly specified),0.5,x,x,x,x
CN=c1sc(C(=O)Nc2ccccc2)c(C)n1C,1.7,2.1,-4.0,-1.0,3.7
CN1CCCCC(NC(=O)C2CCCCC2)C1=O (stereo unspecified),0.3,x,x,x,x
Cc1nc2ccccn2c(=O)c1CCN1CCC(C(=O)c2ccc(F)cc2)CC1,3.0,5.4,-2.6,427.0*!,-2.2

# Source: PubChem (several laboratories)
